According to PubChem BioAssay (Tox21):
Where “and” joins values, the source holds several entries; their conditions need not be identical. Equal values may be shown once. A number with no mark means an inactive call. Results filed as inconclusive are left out. Entries that show only a call come without a potency. Calls of active or inactive are those of the source. Unless noted, the call rests on the fitted dose curve; in most records, active means well fitted curve in the direction sought with a large enough effect in the repeat runs; inconclusive means weak or mixed curves; inactive means no such curve, though single readings can be large; an effect the other way counts as inactive or inconclusive.

Legend:
[1] = qHTS assay for small molecules that induce genotoxicity in human embryonic kidney cells expressing luciferase-tagged ATAD5 (AID 651632); further: nearly all actives have a fitted effect of over 15% in size; further: potency means the concentration at half of the fitted maximal effect
Procedure, shortened: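 Increased luciferase signal from ATAD5-tagged reporter cells indicates DNA-damage-driven ATAD5 induction. HEK293T cells are treated for 16 hr at 37C before detection with Amplite.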

[2] = qHTS assay for small molecules that induce genotoxicity in human embryonic kidney cells expressing luciferase-tagged ATAD5 - cell viability (AID 651634; calls by dose curve; further: nearly all actives have a fitted effect of over 25% in size; further: potency means the concentration at half of the fitted maximal effect)
Procedure, shortened: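 Cytotoxicity counterscreen in HEK293T cells bearing an ATAD5-luciferase reporter: live-cell protease activity measured by CellTiter-Fluor fluorescence after 15.5 hr compound exposure.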

[3] = qHTS assay for small molecule disruptors of the mitochondrial membrane potential - cell viability (AID 720634; calls by dose curve; further: nearly all actives have a fitted effect of over 20% in size; further: potency means the concentration at half of the fitted maximal effect;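 on activity change, negative = cytotoxicity: human HepG2 liver cancer cells; series mostly up to about 83 µM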)
Procedure, shortened: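 After overnight attachment at 37 C, HepG2 cells received compound or DMSO vehicle for 1 hr. Viability is then taken from ATP-driven luminescence following a 30 min room-temperature CellTiter-Glo step.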

[4] = qHTS assay for small molecule disruptors of the mitochondrial membrane potential (AID 720635); further: potency means the concentration at half of the fitted maximal effect
Procedure, shortened: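 HepG2 cells (2,000/well) attached overnight at 37C, then took compound for 1 hr at 37C, 5% CO2. Mito-MPS dye was added for 30 min; fluorescence was read at 490/535 nm (monomers) and 540/590 nm (aggregates).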

[5] = qHTS assay to test for compound auto fluorescence at 590 nm (red) in HepG2 cells (AID 720674)
Procedure, shortened: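 Rose Bengal sodium served as the red fluorophore standard. HepG2 monolayers (overnight attachment, MEM with 10% FBS) were exposed to test compounds for 1 hr at 37 C and read at Ex 540/Em 590 nm.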

[6] = qHTS assay to test for compound auto fluorescence at 590 nm (red) in HEK293 cells (AID 720679)
Procedure, shortened: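 Intensity at 540nm excitation and 590nm emission is reported as Rose Bengal sodium-equivalent autofluorescence. Measurements followed overnight exposure (37C, 5% CO2) of HEK293 cells, 2,000 per well, to 23 nL compound.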

[7] = qHTS assay for small molecule agonists of the p53 signaling pathway - cell viability (AID 651633; calls by dose curve; further: nearly all actives have a fitted effect of over 30% in size; further: potency means the concentration at half of the fitted maximal effect;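 on activity change, negative = cytotoxicity: p53RE-bla HCT reporter cells with a stable beta-lactamase p53 reporter; series mostly up to about 83 µM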)
Procedure, shortened: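 p53RE-bla cells, seeded at 4,000 per well and rested 5 h at 37 C/5% CO2, received compounds in DMSO for 16 h at 37 C. CellTiter-Glo was then added, and luminescence was read after 30 min at room temperature to gauge cytotoxicity.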

[8] = qHTS assay to test for compound auto fluorescence at 535 nm (green) in HepG2 cells (AID 720675)
[9] = qHTS assay to test for compound auto fluorescence at 460 nm (blue) in HEK293 cells (AID 720678)
Procedure, shortened: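 HEK293, 2,000 cells/well, 10% dialyzed FBS; attach 4-5 hr 37C; pin compound or DMSO; o/n 37C/5% CO2; fluorescence 405/460 nm; triamterene-equivalent units.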

## CN1CC[C@]23c4c5ccc(O)c4O[C@H]2[C@@H](O)C=C[C@H]3[C@H]1C5
[1]
  Potency: inactive
[2]
  Potency: inactive
[3]
  Potency: inactive
[4]
  Potency: inactive
[5]
  outcome: inactive
[6]
  outcome: inactive

## CCCN(CCOc1c(Cl)cc(Cl)cc1Cl)C(=O)n1ccnc1
[1]
  Potency: inactive
[7]
  Potency: inactive
[2]
  Potency: inactive
[5]
  outcome: inactive
[8]
  outcome: inactive
[9]
  outcome: inactive

## O=C(O)C(O)C(O)C(=O)O (stereo not drawn)
[1]
  Potency: inactive
[2]
  Potency: inactive
[5]
  outcome: inactive
[8]
  outcome: inactive
[9]
  outcome: inactive
[6]
  outcome: inactive

## O=C(O)CCCOc1ccc(Cl)cc1Cl
[7]
  Potency: inactive
[3]
  Potency: inactive
[5]
  outcome: inactive
[8]
  outcome: inactive
[9]
  outcome: inactive
[6]
  outcome: inactive

## C=CCSSCC=C
[1]
  Potency: inactive
[7]
  Potency: inactive
[2]
  Potency: inactive
[4]
  Potency: inactive
[5]
  outcome: inactive
[8]
  outcome: inactive
[9]
  outcome: inactive

## C[C@]12C=CC3=C4CCC(=O)C=C4CC[C@H]3[C@@H]1CC[C@@H]2O
[1]
  Potency: inactive
[2]
  Potency: inactive
[3]
  Potency: inactive
[5]
  outcome: inactive
[6]
  outcome: inactive

## C=C(C)C(=O)OCCCCOC(=O)C(=C)C
[1]
  Potency: inactive
[7]
  Potency: inactive
[2]
  Potency: inactive
[5]
  outcome: inactive
[8]
  outcome: inactive
[9]
  outcome: inactive

## CN1C(=O)CN=C(c2ccccc2)c2cc([N+](=O)[O-])ccc21
[7]
  Potency: inactive
[5]
  outcome: inactive
[8]
  outcome: inactive
[9]
  outcome: inactive
[6]
  outcome: inactive

## CCC1(C2=NCCN2)Cc2ccccc2O1 (stereo not drawn)
[1]
  Potency: inactive
[7]
  Potency: inactive
[2]
  Potency: inactive
[4]
  Potency: inactive
[5]
  outcome: inactive
[8]
  outcome: inactive
[9]
  outcome: inactive
[6]
  outcome: inactive

## O=C(N/N=C/c1ccc([N+](=O)[O-])o1)c1cc([N+](=O)[O-])cc([N+](=O)[O-])c1O
[1]
  Potency: inactive
[7]
  Potency: 26.6 µM (active)
[3]
  Potency: inactive
[5]
  outcome: inactive
[8]
  outcome: inactive
[9]
  outcome: inactive
[6]
  outcome: inactive

## COP(=O)(OC)OC(Br)C(Cl)(Cl)Br (stereo not drawn)
[2]
  Potency: inactive
[5]
  outcome: inactive
[9]
  outcome: inactive

## CC(=O)NNc1ccccc1
[7]
  Potency: inactive
[2]
  Potency: 10.8 µM (active)
[5]
  outcome: inactive
[8]
  outcome: inactive
[9]
  outcome: inactive
[6]
  outcome: inactive

## CCC1CCC(=O)O1 (stereo not drawn)
[1]
  Potency: inactive
[7]
  Potency: inactive
[2]
  Potency: inactive
[4]
  Potency: inactive
[5]
  outcome: inactive
[9]
  outcome: inactive
[6]
  outcome: inactive

## O=C(O)C(F)(F)C(F)(F)C(F)(F)C(F)(F)C(F)(F)C(F)(F)C(F)(F)C(F)(F)F
[1]
  Potency: inactive
[7]
  Potency: 61.1 µM (active)
[5]
  outcome: inactive
[9]
  outcome: inactive
[6]
  outcome: inactive

## C[CH2][Hg][S]c1ccccc1C(=O)O
[7]
  Potency: 3.35 µM (active) and 2.43 µM (active)
[2]
  Potency: 11.9 µM (active) and 27.3 µM (active)
[3]
  Potency: 13.3 µM (active) and 15.4 µM (active)
[4]
  Potency: 11.9 µM (active) and 15.4 µM (active)
[5]
  outcome: inactive
[8]
  outcome: inactive
[9]
  outcome: inactive
[6]
  outcome: inactive

## C[Si](Cn1cncn1)(c1ccc(F)cc1)c1ccc(F)cc1
[1]
  Potency: inactive
[2]
  Potency: inactive
[3]
  Potency: 31.6 µM (active)
[4]
  Potency: 56.3 µM (active) and 27.3 µM (active)
[5]
  outcome: inactive
[9]
  outcome: inactive
[6]
  outcome: inactive

## Nc1ccc2c(c1)Cc1ccccc1-2
[7]
  Potency: inactive
[2]
  Potency: inactive
[3]
  Potency: inactive
[5]
  outcome: inactive
[9]
  outcome: inactive

## ClCc1ccccc1Cl
[1]
  Potency: inactive
[7]
  Potency: inactive
[2]
  Potency: inactive
[5]
  outcome: inactive
[8]
  outcome: inactive
[9]
  outcome: inactive
[6]
  outcome: inactive

## CON(C)C(=O)Nc1ccc(Cl)cc1
[1]
  Potency: inactive
[7]
  Potency: inactive
[2]
  Potency: inactive
[5]
  outcome: inactive
[8]
  outcome: inactive
[6]
  outcome: inactive

## O=CC=O
[1]
  Potency: inactive
[7]
  Potency: inactive
[2]
  Potency: inactive
[4]
  Potency: inactive
[5]
  outcome: inactive
[8]
  outcome: inactive
[6]
  outcome: inactive

## NNCCO
[1]
  Potency: inactive
[7]
  Potency: inactive
[2]
  Potency: inactive
[5]
  outcome: inactive
[8]
  outcome: inactive
[6]
  outcome: inactive

## CCNC(=O)NC(=O)/C(C#N)=N/OC
[1]
  Potency: inactive
[7]
  Potency: inactive
[2]
  Potency: inactive
[5]
  outcome: inactive
[8]
  outcome: inactive
[9]
  outcome: inactive
[6]
  outcome: inactive

## O=P(OCC(Br)CBr)(OCC(Br)CBr)OCC(Br)CBr (stereo not drawn)
[1]
  Potency: inactive
[7]
  Potency: inactive
[2]
  Potency: inactive
[5]
  outcome: inactive
[9]
  outcome: inactive
[6]
  outcome: inactive

## CN1C[C@H](C(=O)N[C@]2(C)O[C@@]3(O)[C@@H]4CCCN4C(=O)[C@H](Cc4ccccc4)N3C2=O)C=C2c3cccc4[nH]cc(c34)C[C@H]21
[1]
  Potency: inactive
[7]
  Potency: inactive
[4]
  Potency: 4.22 µM (active) and 9.73 µM (active) and 18 µM (active)
[5]
  outcome: inactive
[8]
  outcome: inactive
[9]
  outcome: inactive

## CC1(C)[C@H](C(=O)O[C@H](C#N)c2cccc(Oc3ccccc3)c2)[C@@H]1C=C(Br)Br
[7]
  Potency: inactive
[2]
  Potency: inactive
[5]
  outcome: inactive
[8]
  outcome: inactive
[9]
  outcome: inactive
[6]
  outcome: inactive

## CCCCCCCCCCCCN=C(N)N
[1]
  activation: -6.24% [at 3.63 µM]
[7]
  activity change, negative = cytotoxicity: -15.7% [at 3.63 µM]
[2]
  activity, negative = cytotoxicity: -6.8% [at 3.63 µM]
[5]
  fluorescence, relative to Rose Bengal: 0.188% [at 3.72 µM]
[9]
  fluorescence, % of triamterene: -0.0427% [at 3.72 µM]
[6]
  fluorescence, % of fluorescent control: 0.144% [at 3.72 µM]

## CC(C)(C)N(NC(=O)c1ccc(Cl)cc1)C(=O)c1ccccc1
[1]
  Potency: inactive
[7]
  Potency: inactive
[4]
  Potency: 60.8 µM (active)
[5]
  outcome: inactive
[8]
  outcome: inactive

## Cc1cccc(C)c1NC1=NCCCS1
[1]
  Potency: inactive
[7]
  Potency: inactive
[2]
  Potency: inactive
[5]
  outcome: inactive
[8]
  outcome: inactive
[6]
  outcome: inactive

## CCC(C)(C)O
[1]
  Potency: inactive
[2]
  Potency: inactive
[5]
  outcome: inactive
[9]
  outcome: inactive
[6]
  outcome: inactive

## CC(=O)OC(c1ccccc1)C(Cl)(Cl)Cl (stereo not drawn)
[1]
  Potency: inactive
[7]
  Potency: inactive
[2]
  Potency: inactive
[4]
  Potency: 54.5 µM (active)
[5]
  outcome: inactive
[8]
  outcome: inactive
[6]
  outcome: inactive

## Nc1ccccc1C(=O)OCCc1ccccc1
[1]
  Potency: 1.09 µM (active) and 433 nM (active)
[7]
  Potency: inactive
[2]
  Potency: inactive
[4]
  Potency: 48.8 µM (active) and 43.3 µM (active)
[5]
  outcome: inactive
[8]
  outcome: inactive
[6]
  outcome: inactive

## CC(Oc1cc(Cl)c(Cl)cc1Cl)C(=O)O (stereo not drawn)
[1]
  Potency: inactive
[7]
  Potency: inactive
[2]
  Potency: inactive
[5]
  outcome: inactive
[8]
  outcome: inactive
[9]
  outcome: inactive

## Nc1c(Br)cc(Br)c2c1C(=O)c1ccccc1C2=O
[1]
  Potency: inactive
[2]
  Potency: inactive
[3]
  Potency: inactive
[4]
  Potency: 2.29 µM (active)
[5]
  fluorescence, relative to Rose Bengal: -0.0013% [at 18.6 µM]
[8]
  fluorescence, % of fluorescein control: 0.0991% [at 18.6 µM]
[9]
  fluorescence, % of triamterene: -0.127% [at 18.6 µM]
[6]
  fluorescence, % of fluorescent control: -0.009% [at 18.6 µM]

## CC(C)[C@@H](C(=O)O[C@@H](C#N)c1cccc(Oc2ccccc2)c1)c1ccc(Cl)cc1
[1]
  Potency: inactive
[7]
  Potency: inactive
[2]
  Potency: inactive
[4]
  Potency: 12.4 µM (active) and 30.6 µM (active)
[5]
  outcome: inactive
[8]
  outcome: inactive
[9]
  outcome: inactive
[6]
  outcome: inactive

## O=S(=O)(c1ccccc1)c1ccccc1
[1]
  Potency: inactive
[7]
  Potency: inactive
[2]
  Potency: inactive
[5]
  outcome: inactive
[9]
  outcome: inactive
[6]
  outcome: inactive

## Cc1ncc(C[n+]2csc(CCO)c2C)c(N)n1
[7]
  Potency: inactive
[2]
  Potency: inactive
[3]
  Potency: inactive
[5]
  outcome: inactive
[8]
  outcome: inactive
[9]
  outcome: inactive
[6]
  outcome: inactive

## Cc1ccc(N)c(C)c1
[1]
  Potency: inactive
[7]
  Potency: inactive
[2]
  Potency: inactive
[4]
  Potency: inactive
[5]
  outcome: inactive
[8]
  outcome: inactive
[9]
  outcome: inactive
[6]
  outcome: inactive
